Shiga toxin inh = inhibitors of Shiga toxin in Vero cells; Vero cells, Shiga toxin protein synthesis inhibition reporter; inhibition, % at 38.7 µM; actives 9.2% (n = 290,000); AID 2315; in the data active = inhibition mostly above about 28%, no sharp cut-off; inactive = mostly below about 43%; note: 0% is about no effect
CHX counter = counter-screen for Shiga toxin inhibitors: cycloheximide protein synthesis inhibition; cell reporter, cycloheximide protein synthesis inhibition counterscreen; max response, %; actives 12% (n = 300,000); in the data active = max response mostly above about 13%, no sharp cut-off; inactive = mostly below about 14%; note: read at 38.3 µM for the half of the compounds with a filed dose; 0% is about no effect
HCV inhibitor = blocks hepatitis C virus. Huh7.5.1 HCVcc-Cre infection, luciferase reporter, 44 h. Potency, µM (titrated, usually from 41.8 µM), without a hit: at the highest dose activity change, negative = inhibition, usual class: inhibitors. actives 3.4% (n = 340,000); note: potency is the fitted concentration of half-maximal effect; % is set by controls: 0 for no effect and ±100 for the full control effect
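Luciferase read-out (15 sec integration) after a 15 min room-temperature substrate step quantifies HCVcc-Cre infection. Cells, 1,000 per well, had compound added 4 h post-plating, then virus at ~0.5 moi, and were cultured 44 h.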
AMA1 RON2 block = disrupts binding of P. falciparum AMA1 to RON2; AlphaScreen AMA1-biotinylated RON2 peptide binding; Potency, µM (top dose mostly 58.2 µM), for the others: at the top dose activity change, negative = inhibition, most hits filed as inhibitors; actives 0.2% (n = 360,000); AID 720542;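 note: potency is the fitted concentration of half-maximal effect; 0% = vehicle wells and -100% = peptide control; nearly all actives have a fitted effect of over 45% in size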
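AMA1 (3D7) with his tag at 25 nM final met compounds first, then biotinylated RON2 peptide at 25 nM; detection used donor plus acceptor beads, 10 µg/mL apiece, read by AlphaScreen after 30 min at room temperature.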
Pf growth 96h = P. falciparum growth inhibition at 96 hours. Potency, µM (top dose mostly 28.7 µM), for inactives: at the highest dose activity change, negative = inhibition, hits mostly inhibitors. P. falciparum luciferase reporter growth, 96 h. actives 6.9% (n = 320,000). AID 504834; note: potency is the fitted concentration of half-maximal effect; % is set by controls: 0 for no effect and ±100 for the full control effect
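Readout is luminescence from an integrated firefly luciferase in P. falciparum. Red cells, 2% hematocrit and 0.05% parasitemia final, were cultured with compound through two parasite generations (96 hours) at 37 C, 5% CO2.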
Pf growth 48h = inhibits P. falciparum growth in the first generation, 48 h; actives 5.9% (n = 310,000); P. falciparum luciferase growth in erythrocytes, 48 h; AID 504832; Potency, µM (titrated, usually from 28.7 µM), inactives show top-dose activity change, negative = inhibition, actives largely listed as inhibitors; note: potency is the fitted concentration of half-maximal effect; % is set by controls: 0 for no effect and ±100 for the full control effect
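Firefly luciferase activity from engineered P. falciparum reports growth; inhibitors lower the luminescent signal. Cultures contained 2% hematocrit erythrocytes at 0.1% final parasitemia.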
* hit, by the source's call; ? = inconclusive; / = no result shown; [ ] = another dose, or the depositor's remark. A selection: hits, their analogues and other compounds. The true share with any hit is near 21%. Unless noted, calls come from the whole dose curve; as a rule, active = well fitted curve in the direction sought with a large enough effect; inconclusive = small, poorly fitted or top-dose-only effect, or another doubt; inactive = no such curve, though single readings can be large; an effect the other way counts as inactive or inconclusive.

SMILES	Shiga toxin inh	CHX counter	HCV inhibitor	AMA1 RON2 block	Pf growth 96h	Pf growth 48h
CCOC(=O)Cc1csc(NC(=O)/C=C/c2ccco2)n1	59.5*	25.3*	-5.0%	-17.8%	-8.0%	58.7%
COC(=O)c1ccc(OCC2c3cc(OC)c(OC)cc3CCN2C(=O)c2ccco2)cc1 (configuration not stated)	-17.2	10.0	?	-14.4%	?	14.7µM*
CCC(=O)N1CCC1(C)C(=O)Nc1ncc(C)s1 (configuration not stated)	/	/	/	15.4%	/	/
O=C(Nc1cccc(-c2cn3ccsc3n2)c1)c1ccccc1	43.4	19.2	25.1µM*	-10.8%	6.7%	89.7%
COCC1CCN(C(=O)c2cc(COc3ccccc3SC)on2)C1 (configuration not stated)	-8.6	-3.7	-1.8%	2.9%	?	-0.6%
O=C(/C=C/c1ccccc1Cl)Nc1ccncc1	66.8*	24.7*	-10.5%	-1.0%	33.5%	37.1%
Cc1ccccc1NC(=O)c1ccccc1O	20.3	24.4*	-2.1%	-0.9%	0.5%	?
Cc1cc2nc(CCN(Cc3cccnc3)C(=S)Nc3ccccc3)[nH]c2cc1C	5.0	4.8	?	-0.3%	7.38µM*	11.7µM*
C[C@@H]1CN([C@@H](C)CO)C(=O)c2cc(N(C)C)ccc2O[C@@H](C)CCCCO[C@@H]1CN(C)Cc1ccc2c(c1)OCO2	/	/	/	-16.6%	/	/
c1ccc(-c2csc(=Nc3cccnc3)n2CC2CCCO2)cc1 (configuration not stated)	-14.5	6.9	2.4%	?	?	?
Cc1ccc([N+](=O)[O-])cc1NC(=O)CSc1n[nH]c(-c2cccnc2)n1	-7.9	-4.0	-14.9%	-7.8%	?	2.1%
CS(=O)(=O)c1ccc2nc(NC(=O)c3ccco3)sc2c1	40.2*	36.5*	1.6%	-2.8%	143.3%	99.2%
CCc1nc(N2CCN(C(=O)CCl)CC2)c2c3c(sc2n1)CC(C)CC3 (configuration not stated)	35.9	10.9*	?	-11.7%	-67.3%	?
Clc1cccc(NCc2cn3cccnc3n2)c1	18.5	27.0*	?	-4.3%	0.0%	0.0%
COc1cccc(CNC(=O)C2Cc3cc(S(=O)(=O)N4CCCC4)ccc3N2C(C)=O)c1OC (configuration not stated)	13.2	-3.5	1.4%	12.9%	14.7µM*	-9.2%
O=C(NNC(=S)Nc1cccc(C(F)(F)F)c1)c1ccncc1	/	/	/	164.3%	/	/
CCC1c2ccccc2C(=O)C1C(N)=O (configuration not stated)	/	/	29.5%	-2.0%	/	/
Cc1cc(C)c2c(CN3CCCCCCC3)cc(=O)oc2c1	/	/	/	0.7%	/	/
CC(C)OC(=O)CSc1nc2ccccc2s1	63.6*	48.9*	16.2%	-9.2%	?	25.8%
N#CCCN(C(=O)COC(=O)CCN=C1NS(=O)(=O)c2ccccc21)c1ccc(F)cc1	/	/	-22.5%	12.9%	9.6%	-5.0%
O=S(=O)(NCC(c1cccnc1)N1CCN(c2ccccc2F)CC1)c1cccs1 (configuration not stated)	12.5	5.8	-2.4%	8.8%	?	13.1µM*
Cc1sc2ncnc(N3CCC(C(=O)NNC(=O)COc4ccc(Cl)cc4)CC3)c2c1C	/	/	-20.6%	89.1%	/	/
COCCn1c(N)c(C(=O)NCC2CCCO2)c2nc3ccccc3nc21 (configuration not stated)	-12.5	-3.2	-17.6%	28.9%	47.5%	?
CCOC(=O)NN=C1c2ccccc2-c2ccccc21	11.1	-1.0	?	4.8%	10.4µM*	25.5%
CC(C)n1c(N2CCN(CC(=O)Nc3ccc4c(c3)OCCO4)CC2)nc2ccccc21	14.7	-1.9	?	-2.4%	5.86µM*	?
SMILES	Shiga toxin inh	CHX counter	HCV inhibitor	AMA1 RON2 block	Pf growth 96h	Pf growth 48h
COc1cccc2cc(C(=O)NC(C)C3CCCO3)c(=O)oc12 (configuration not stated)	63.0*	45.1*	13.1%	10.0%	/	68.0%
Cc1ccc(C)c(OCC(=O)N2CCc3ccccc3C2)c1	25.5	13.2*	-15.8%	-8.1%	36.6%	20.5%
Cn1c(=O)c2c(nc(/C=C/c3cccc(Cl)c3)n2C)n(C)c1=O	/	/	0.1%	-4.1%	/	/
Clc1ccc(Nc2ncnc3c2cnn3-c2ccccc2)cc1	58.2*	41.8*	-7.4%	1.3%	?	-73.1%
CN(C(=O)Nc1cnc2ccccc2c1)c1ccccc1	28.4*	33.8*	-14.7%	6.8%	34.2%	33.1%
CCOc1ccc(NC(=S)Nc2ccc(Br)cc2Cl)cc1	16.0	-1.2	-17.0%	8.9%	-12.4%	-0.1%
Cc1ccc(S(=O)(=O)N(C)Cc2ccc(-c3nnco3)cc2)cc1	-3.2	-1.6	9.2%	0.8%	52.7%	34.3%
CCOC(=O)CSc1nnc(NC(=O)c2ccc3c(c2)OCO3)s1	25.9	-3.2	16.6%	-2.0%	33.2%	44.9%
COC(=O)c1ccccc1NC(=O)c1noc2c1CCC2	-4.6	0.9	?	-15.8%	1.04µM*	3.29µM*
CCN(CC)C(=O)c1ccc(S(=O)(=O)N2CCC(c3nc4ccccc4s3)CC2)cc1	-5.1	5.9	2.51µM*	-1.6%	?	?
CCOC(=O)CSc1nc2c(sc(=S)n2-c2ccccc2OC)c(=O)n1-c1ccccc1OC	-7.7	-1.4	?	-5.1%	11.4%	11.7µM*
Cc1cc(C(=O)COC(=O)c2cccc(O)c2)c(C)n1C1CC1	/	/	?	-17.6%	281.9%	164.3%
C/C(=N\Nc1ccccn1)c1ccc(Br)s1	/	/	?	-12.0%	/	/
CC(=O)c1ccc(NC(=O)CC23CC4CC(C2)CC(n2nnc(C)n2)(C4)C3)cc1	17.9	5.2	2.1%	-0.6%	3.3%	?
Cc1ccc(NC(=S)N(CCCN(C)C)Cc2cc3cc4c(cc3[nH]c2=O)OCO4)cc1	-16.1	1.1	?	-6.5%	18.6%	?
CS(=O)(=O)c1ccc2nc(NC(=O)c3cc4ccccc4o3)sc2c1	-5.9	-1.4	-8.7%	-6.1%	-33.3%	/
COc1ccc(CC(=O)O/N=C(\N)c2ccccc2)cc1OC	42.3*	37.6*	?	-0.7%	15.2%	/
COc1ccccc1NC(=O)Cn1nnc(-c2ccccc2NS(=O)(=O)c2ccccc2)n1	-6.1	8.0	?	-3.8%	-22.5%	?
CCN(CC)CCOC(=O)C(O)(c1ccccc1)c1ccccc1	-6.4	-4.0	11.1%	11.5%	-1.1%	6.8%
COc1ccc(N2C(=O)CC(N(CCc3ccc(S(N)(=O)=O)cc3)C(=S)Nc3ccccc3)C2=O)cc1 (configuration not stated)	-2.6	-4.5	-17.3%	?	?	?
Cc1nc(NC(=O)c2cccnc2Cl)sc1C	/	/	-16.8%	-0.9%	/	/
CC(=O)Nc1nonc1-c1nc2ccccc2n1Cc1ccccc1	12.9	-1.9	?	18.7%	/	11.7µM*

Screening results from PubChem BioAssay.
